Data published in PubChem BioAssay (NCI).
Compounds without any hit were thinned out: in the full panel of roughly 83,000, 20% have a hit.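 The test compound was applied at a single concentration to cells in 96-well plates for 48 hours, and percent growth was recorded.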 Calls of active or inactive are those of the source. How the source made its calls: active means growth percent below 10; inactive means the rest.

How the values were obtained:
Test in all cases: NCI-60 one-dose screen, 48 h (100 = growth as untreated, 0 = no growth, -100 = all killed)
Settings in all cases: 10 µM unless noted
HCT-15 colon = tested on: HCT-15 colon
HT29 colon = tested on: HT29 colon
SNB-75 CNS = tested on: SNB-75 CNS
SNB-19 CNS = tested on: SNB-19 CNS
U251 CNS = tested on: U251 CNS
PC-3 prostate = tested on: PC-3 prostate
SK-MEL-5 melanoma = tested on: SK-MEL-5 melanoma
UACC-62 melanoma = tested on: UACC-62 melanoma
LOX IMVI melanoma = tested on: LOX IMVI melanoma
SK-MEL-28 melanoma = tested on: SK-MEL-28 melanoma

Measured: growth

N#Cc1c(-c2ccccc2)nc(SCc2nnc(-c3ccc(Cl)cc3)o2)[nH]c1=O
inactive: HCT-15 colon 101% | HT29 colon 94.1% | SNB-75 CNS 93.9% | SNB-19 CNS 100% | U251 CNS 81% | PC-3 prostate 61.5% | SK-MEL-5 melanoma 99.5% | UACC-62 melanoma 98.5% | LOX IMVI melanoma 94.1% | SK-MEL-28 melanoma 110%

CN1CCN(Cc2ccc(NC(=O)c3cncc(C#Cc4cnc5ccc(Cl)nn45)c3)cc2C(F)(F)F)CC1
active: HCT-15 colon 0.05% | HT29 colon 2.68% | SNB-75 CNS -52.4% | SNB-19 CNS 6.75% | U251 CNS 4.22% | PC-3 prostate -18.6% | SK-MEL-5 melanoma -58.7% | UACC-62 melanoma -14.5% | LOX IMVI melanoma -44.3% | SK-MEL-28 melanoma -8.84%

CN(C)c1ccc(-c2nc(-c3ccccc3)c(-c3ccccc3)[nH]2)cc1
inactive: HCT-15 colon 77.5% | HT29 colon 58.9% | SNB-75 CNS 106% | SNB-19 CNS 106% | U251 CNS 103% | PC-3 prostate 76.9% | SK-MEL-5 melanoma 100% | UACC-62 melanoma 97.7% | LOX IMVI melanoma 88.7% | SK-MEL-28 melanoma 103%

N#Cc1c(Nc2ccc(N3CCOCC3)cc2)nc(SCC(=O)c2ccc(Br)cc2)nc1-c1ccccc1
inactive: HCT-15 colon 103% | HT29 colon 98.3% | SNB-75 CNS 97.7% | SNB-19 CNS 117% | U251 CNS 101% | PC-3 prostate 86.1% | SK-MEL-5 melanoma 102% | UACC-62 melanoma 104% | LOX IMVI melanoma 100% | SK-MEL-28 melanoma 104%

CN1CCN(C(=O)C(C)(C)c2ccc(C(=O)Nc3cn4cc(-c5ccncc5)ccc4n3)cc2)CC1
inactive: U251 CNS 16% | PC-3 prostate 25.7%
active: HCT-15 colon 2.11% | HT29 colon 6.49% | SNB-75 CNS -5.48% | SNB-19 CNS 9.14% | SK-MEL-5 melanoma -98.2% | UACC-62 melanoma -31.3% | LOX IMVI melanoma -19.9% | SK-MEL-28 melanoma 7.28%

CCN1CCN(CC(=O)Nc2nc3ccc(NCc4ccc(F)cc4)cc3s2)CC1
inactive: HCT-15 colon 67.3% | HT29 colon 77.4% | SNB-75 CNS 90.8% | SNB-19 CNS 99.2% | U251 CNS 81.9% | PC-3 prostate 78.9% | SK-MEL-5 melanoma 90.8% | UACC-62 melanoma 87.4% | LOX IMVI melanoma 78.6% | SK-MEL-28 melanoma 102%

COCCn1cc(-c2csc(-c3c[nH]c4ccc(Br)cc34)n2)c2cccnc21
inactive: HCT-15 colon 13.1% | HT29 colon 18.2% | SNB-75 CNS 39.7% | SNB-19 CNS 55.6% | U251 CNS 36.5% | PC-3 prostate 16% | SK-MEL-5 melanoma 19.9% | UACC-62 melanoma 44.7% | SK-MEL-28 melanoma 52.3%
active: LOX IMVI melanoma -10.7%

CCN(CC)CCCOc1ccc2ncnc(Nc3ccc(Oc4cccc(C(F)(F)F)c4)c(Cl)c3)c2c1
active: HCT-15 colon -33.6% | HT29 colon -44.6% | U251 CNS -28.6% | PC-3 prostate 8.76% | SK-MEL-5 melanoma -100% | UACC-62 melanoma -33.8% | LOX IMVI melanoma -100% | SK-MEL-28 melanoma -89.1%
inactive: SNB-75 CNS 33.9% | SNB-19 CNS 30.9%

CCOC(=O)c1[nH]c2c(c1C)-c1[nH]c(=O)c(S(=O)(=O)c3ccccc3)cc1SC2
inactive: HCT-15 colon 72.8% [100 µM] | HT29 colon 13.4% [100 µM] | SNB-75 CNS 17% [100 µM] | SNB-19 CNS 94.7% [100 µM] | U251 CNS 31.9% [100 µM] | SK-MEL-5 melanoma 35.9% [100 µM] | UACC-62 melanoma 21.2% [100 µM] | LOX IMVI melanoma 50% [100 µM] | SK-MEL-28 melanoma 20.7% [100 µM]
active: PC-3 prostate -29.5% [100 µM]

Cc1nn(-c2cc(NC3CCC(O)CC3)c3c(=O)[nH]c(CCC(F)(F)F)cc3c2)c2c1C(=O)CC(C)(C)C2 (stereo not given)
inactive: HCT-15 colon 31.1% | HT29 colon 13.9% | SNB-75 CNS 56.8% | SNB-19 CNS 63.1% | U251 CNS 56.5% | PC-3 prostate 55.4% | SK-MEL-5 melanoma 51.7% | UACC-62 melanoma 45% | LOX IMVI melanoma 30.2% | SK-MEL-28 melanoma 53.8%

CCOC(=O)c1c(C)nc2c(c1N)CC(=O)N2Cc1ccc(OC)cc1
active: SNB-75 CNS -5.39% | SNB-19 CNS 4.6% | U251 CNS 4.05%
inactive: HCT-15 colon 55.6% | HT29 colon 38.4% | PC-3 prostate 43% | SK-MEL-5 melanoma 53.7% | UACC-62 melanoma 25.7% | LOX IMVI melanoma 75.9% | SK-MEL-28 melanoma 55%

N#Cc1cccc(C2C3=C(COC3=O)N(CCO)c3cc4c(cc32)OCO4)c1 (stereo not given)
inactive: HCT-15 colon 26.1% | SNB-75 CNS 13% | SNB-19 CNS 32.9% | U251 CNS 21.7% | PC-3 prostate 29.4% | SK-MEL-5 melanoma 29.6% | UACC-62 melanoma 43.4% | LOX IMVI melanoma 35.9% | SK-MEL-28 melanoma 55.2%
active: HT29 colon 6.62%

O=C1c2ccccc2C(=O)c2c1cc1c(c2[N+](=O)[O-])OCO1
active: SNB-75 CNS -13.4% | U251 CNS -13.3% | PC-3 prostate -3.71% | LOX IMVI melanoma 2.79%
inactive: HCT-15 colon 13.7% | HT29 colon 32.5% | SNB-19 CNS 21.7% | SK-MEL-5 melanoma 80% | UACC-62 melanoma 15.2% | SK-MEL-28 melanoma 103%

O=S(=O)(NCCNc1nccc(-c2c(-c3cccc(O)c3)nc3occn23)n1)c1ccc(Br)cc1
active: SK-MEL-5 melanoma 4.04% | UACC-62 melanoma 5.9%
inactive: HCT-15 colon 67.3% | HT29 colon 19.1% | SNB-75 CNS 56.5% | SNB-19 CNS 65.8% | U251 CNS 41% | PC-3 prostate 29.9% | LOX IMVI melanoma 25.2% | SK-MEL-28 melanoma 26.1%
